These results are taken from PubChem BioAssay AID1626 (SRMLSC, 2009).

The whole screen tested about 220,000 compounds, of which about 2,000 (0.91%) were called active. Roughly 2% stayed inconclusive and do not appear here. These entries were drawn from the full list. Potency and affinity values are given separately. A number with no mark means an inactive call. Rule as the data show it: inconclusive = inhibition above about 80% without an active follow-up result; inactive = below that; test concentration not stated here.

A word on the inhibition: it is the relative decrease from the control value, in per cent.

The nature of this assay: M. tuberculosis H37Rv growth inhibitors, H37Rv strain (AID 1626).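 Also: bacteria incubated seven days before Alamar blue readout; 0% = bacteria only wells and 100% = bacteria with antibiotic wells.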 The following applies: active compounds read high, concentration not given here.
For the compound `O=C(Nc1ccccc1)N(Cc1ccc2c(c1)OCO2)Cc1nc2ccccc2c(=O)[nH]1`, the inhibition is 9.11%.

On to `CCOC(=O)C1(CCc2ccccc2)CCN(Cc2ccc(O)cc2)CC1`, for which the inhibition was 1.73%. Under `CCOC(=O)C1(CCc2ccccc2)CCN(Cc2nccn2CC)CC1` stands 4.84%. Consider `Cn1cnnc1SCNC(=O)C(F)(F)F`, for which the inhibition was -14.5%. The same measure for `COc1ccccc1-c1coc2cc(OC(=O)/C=C/c3ccccc3)ccc2c1=O`: 12.4%. Take `Cc1oc2cc(OC(C)C(=O)O)ccc2c(=O)c1Oc1ccccc1` (centres undefined): the inhibition was -9.62%. Take `CCN(CC)C(=O)Oc1ccc2c(=O)c(-c3ccccc3)coc2c1`: the inhibition is 8.19%. In the case of `CCOC(=O)c1oc2cc(OCC(N)=O)ccc2c(=O)c1-c1ccc(OC)c(OC)c1`, the inhibition is -2.49%. Take `CC(=O)Oc1ccc2c(=O)c(-c3ccccc3)coc2c1`: the inhibition was 71.2%.

With `CCOC(=O)c1oc2cc(OC(C)=O)ccc2c(=O)c1-c1ccc(OC)c(OC)c1`, the inhibition is -4.14%. As for `Cc1oc2cc(OCC(=O)O)ccc2c(=O)c1Oc1ccccc1`, the inhibition is -10.7%. Take `COc1ccccc1-c1coc2cc(OC(=O)N3CCOCC3)ccc2c1=O`: the inhibition is 0.83%.

For the compound `CCOC(=O)N1CCC(NC(=O)C2CCN(S(=O)(=O)c3ccc4c(c3)oc(=O)n4C)CC2)CC1`, the inhibition is -3.61%. Take `Cc1ccc(OCCNC(=O)c2cc(C(=O)NCCOc3ccc(C)cc3)cc([N+](=O)[O-])c2)cc1`: the inhibition is 1.97%.

With `O=C1c2cc3ccccc3c(-c3ccccc3)c2C(=O)N1c1ccccn1`, the inhibition was 11.2%. Regarding `O=C(C1CCC(N2C(=O)C3CC=CCC3C2=O)CC1)N1CCCCC1` (centres undefined), the inhibition was 0.53%. Consider `N#Cc1c2ccc(OCC(N)=O)cc2n2ccccc12`, for which the inhibition was 5.54%. For the compound `COc1ccc2c(C#N)c3ccccn3c2c1`, the inhibition was 8.95%. Take `CCOc1ccccc1Oc1coc2cc(OCC(=O)O)ccc2c1=O`: the inhibition is 1.18%. On to `COc1ccccc1-c1coc2cc(OCC(=O)OCc3ccccc3)ccc2c1=O`, for which the inhibition is 8.31%. The same measure for `CS(=O)(=O)Nc1ccccc1NS(C)(=O)=O`: 2.07%; for `Cc1nnc(SCC(=O)NCc2ccc(Cl)cc2)[nH]c1=O`: -5.88%; for `CC(=O)c1cccc(NC(=O)CC2S/C(=N/N=C/c3ccccc3)NC2=O)c1` (centres undefined): 5.53%. `O=C(CC(=O)c1ccccc1O)c1ccc(F)cc1`: the inhibition is -0.45%. Consider `Cc1ccc(C(=O)CC(=O)c2cccc(F)c2)c(O)c1`, for which the inhibition was 21%. Regarding `N=C1C(c2ccccc2)=C(O)CN1c1cccc(S(=O)(=O)Nc2cccc(C(F)(F)F)c2)c1`, the inhibition was 71.6%. Take `CCc1ccc(NC(=O)C(C)OC(=O)C2CCC(=O)N2)cc1` (centres undefined): the inhibition was -4.48%. For the compound `Cc1ccccc1NC(=S)NCCc1ccccn1`, the inhibition was 1.47%.

On to `Cc1cc(C)cc(N(CC(=O)NCC2CCCO2)C(=O)CN2C(=O)COc3ccccc32)c1` (centres undefined), for which the inhibition was -1.08%. For the compound `COc1ccc(OCCOc2ccc(C)nc2[N+](=O)[O-])cc1`, the inhibition was 9.48%. For the compound `CCC(CO)NCc1ccc(Br)cc1` (centres undefined), the inhibition is 2.11%. On to `CCC(CO)NCC#Cc1ccccc1` (centres undefined), for which the inhibition is -0.71%.

As to `CCN1CCN(C(c2cc3cccc(C)c3[nH]c2=O)c2nnnn2Cc2ccccc2)CC1` (centres undefined), the inhibition was -2.17%. On to `O=[N+]([O-])C(=C1Nc2ccccc2N1)C(Cl)=C(Cl)Cl`, for which the inhibition was 0.64%. On to `O=[N+]([O-])c1ccc(O)c2ncccc12`, for which the inhibition was 79%. The same measure for `Clc1cc2cccnc2c2ccccc12`: -3.53%; for `CCOC(=O)COc1cc([N+](=O)[O-])cc2cccnc12`: 3.26%. Consider `Oc1c(I)cc(I)c2cccnc12`, for which the inhibition is 76.2%. Consider `COC(=O)c1ccc(COc2cc([N+](=O)[O-])cc3cccnc23)cc1`, for which the inhibition is -7.07%. For the compound `O=[N+]([O-])c1cc(F)c2cccnc2c1O`, the inhibition is -0.05%. For `Cc1ccc([N+](=O)[O-])c2cccnc12`, the inhibition was -9.13%. Turning to `O=[N+]([O-])c1cc(Cl)c2cccnc2c1O`, the inhibition was 3.31%. The same measure for `CCOc1ccccc1CN1C(=O)c2ccccc2C1C(=O)NCC1CCCO1` (centres undefined): 1.98%; for `Cc1cc(C)n2c(Br)c(CN3CC4CC(C3)c3cccc(=O)n3C4)nc2n1` (centres undefined): 9.25%; for `Brc1ccccc1-c1cnco1`: -1.43%. On to `Cc1cccc(OCC(=O)N2CCN(C(=O)c3ccco3)CC2)c1`, for which the inhibition was -15.9%. Regarding `COc1ccc(-n2c(C)nc3c(cnn3-c3ccc(C)c(C)c3)c2=O)cc1`, the inhibition is 17.5%. Turning to `O=c1cc(CSc2n[nH]c(-c3ccncc3)n2)nc2sccn12`, the inhibition is 1.39%.

On to `OCCN1CCN(Cc2cc(Cl)c3cccnc3c2O)CC1`, for which the inhibition was -5.12%. As for `CCN(CC)C(=O)Oc1c(Cl)cc(Cl)c2cccnc12`, the inhibition was 4.99%. As to `CN(C)C(=O)Oc1c(Cl)cc(Cl)c2cccnc12`, the inhibition is 1.37%. Consider `Oc1ccc(CN2CCc3ccccc3C2)c2cccnc12`, for which the inhibition is 1.81%.

In the case of `CCOC(=O)CN1C(=O)S/C(=C/c2cc(C)n(C)c2C)C1=O`, the inhibition is 8.52%. Under `CC(NCCN(C)C)C(=O)C12CC3CC(CC(C3)C1)C2` (centres undefined) stands 6.21%; under `Cc1ccc(NCCC#N)cc1C`, -1.15%; under `CCn1c(SCC(=O)NCc2ccccc2)nnc1-c1ccccc1O`, -6.19%. On to `CCOc1cc(/C=N/NC(=O)CSc2nncn2C)ccc1OCc1ccccc1`, for which the inhibition is -1.69%. Consider `CCOC(=O)c1[nH]ncc1CN1CCC(Cc2cccc(OC)c2)(C(=O)OCC)CC1`, for which the inhibition was -9.77%. For `O=C(OCC(=O)N1CCCc2ccccc21)c1cncc(Br)c1`, the inhibition was -11.1%. For the compound `Cn1c(O)c(C(c2ccncc2)c2c(O)n(C)c(=S)n(C)c2=O)c(=O)n(C)c1=S`, the inhibition is -3.3%. In the case of `O=C(O)Cc1cn(-c2ccccc2)nc1-c1ccccc1`, the inhibition is 3.9%. For the compound `Cc1ccc(-c2nn(-c3ccccc3)cc2CSC(=N)N)cc1`, the inhibition was 50.3%. Regarding `COc1ccc(-c2nn(-c3ccccc3)cc2CO)cc1`, the inhibition was 5.02%. For the compound `OCc1cn(-c2ccccc2)nc1-c1ccc(-c2nn(-c3ccccc3)cc2CO)cc1`, the inhibition is -1.67%.
